esBAF inh: Bmi1 luciferase reporter increase in mESCs, primary screen, esBAF inhibitor project, mouse ES cells, Bmi1 luciferase knock-in, single point; 24 h; 100% = twice the neutral-well signal; reporter increase, % at 12.5 µM; 350,000 tested, 2% active; AID 602393, 2012; in the data active means activation above about 40%; inconclusive means no clear call, values can overlap the other calls;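 further: 0% = median of the plate's neutral control wells and 100% = double that signal; a rise in the Bmi1 reporter signal indicates esBAF inhibition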
Wnt act: Wnt/beta-catenin pathway activators, primary screen, cell-based, plate reader, single point; Wnt/beta-catenin reporter cell assay, activator; activation, % at 9.35 µM; 300,000 tested, 1.2% active; in the data active means activation above about 30%, passing the limit was not always enough; inconclusive means no clear call, values can overlap the other calls;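 further: 0% = neutral control wells and 100% = positive control wells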
GAA850 FXN act: FXN promoter activators, primary screen, cell-based, luciferase luminescence, HEK293 lucGAA850. HEK293 lucGAA850 FXN promoter luciferase reporter, 24 h; percent of 10 µM SAHA response. activation, % at 6 µM. 360,000 tested, 0.56% active;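 active means activation above the average of all compounds screened plus 3 SD, cutoff fixed separately per campaign, cut at about 7.5% in these data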;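 further: 0% = DMSO wells and 100% = 10 µM SAHA wells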
AHR act: AHR activators, primary screen, cell-based, luminescence, luciferase reporter, human; Aryl hydrocarbon receptor (Homo sapiens), P35869; AHR-responsive luciferase reporter cells; activation, % at 5 µM; 320,000 tested, 2.5% active; in the data active means activation above about 47%;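 further: 0% = vehicle wells and 100% = reference agonist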
Target sequence (P35869 whole entry, looked up): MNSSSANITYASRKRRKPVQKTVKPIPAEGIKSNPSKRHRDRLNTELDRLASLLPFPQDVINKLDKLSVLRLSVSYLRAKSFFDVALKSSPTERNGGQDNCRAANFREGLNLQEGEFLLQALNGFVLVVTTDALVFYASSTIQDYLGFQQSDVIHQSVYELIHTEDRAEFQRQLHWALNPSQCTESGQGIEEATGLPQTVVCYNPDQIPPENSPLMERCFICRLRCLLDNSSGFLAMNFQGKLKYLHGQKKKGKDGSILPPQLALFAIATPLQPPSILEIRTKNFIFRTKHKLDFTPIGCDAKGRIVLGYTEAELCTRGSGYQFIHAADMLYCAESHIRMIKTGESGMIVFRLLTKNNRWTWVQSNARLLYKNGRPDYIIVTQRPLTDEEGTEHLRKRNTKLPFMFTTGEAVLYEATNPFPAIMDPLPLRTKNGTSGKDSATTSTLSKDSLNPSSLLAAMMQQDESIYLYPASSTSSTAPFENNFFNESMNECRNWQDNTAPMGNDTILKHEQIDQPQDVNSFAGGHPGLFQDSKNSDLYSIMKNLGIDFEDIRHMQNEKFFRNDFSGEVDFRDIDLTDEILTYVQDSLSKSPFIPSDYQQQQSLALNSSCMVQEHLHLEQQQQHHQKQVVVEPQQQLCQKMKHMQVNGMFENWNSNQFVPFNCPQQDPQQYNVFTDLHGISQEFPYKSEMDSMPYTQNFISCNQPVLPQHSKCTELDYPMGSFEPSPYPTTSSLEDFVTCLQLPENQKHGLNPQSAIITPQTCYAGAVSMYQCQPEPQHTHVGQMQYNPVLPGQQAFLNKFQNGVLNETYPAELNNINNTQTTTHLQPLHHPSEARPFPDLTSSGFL
MITF TRPM1 HTS: activators of MITF-driven TRPM1 promoter reporter, primary screen, cell-based, SK-MEL-5, luciferase, single point | activation, % at 12.5 µM | SK-MEL-5 TRPM1-promoter luciferase, 24 h; % of positive control, neutral wells = 0 | AID 588334, 2011 | 300,000 tested, 0.75% active;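 active means mean activation of at least 80% with every replicate also reaching 80%; inconclusive means mean reaches 80% but some replicate falls short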;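 further: 0% = neutral control wells and 100% = parthenolide positive control wells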
* marks the source's active call; other numbers are inactive results; ? = inconclusive; . = no result shown. The list is not random: actives were taken first. Their share in the collection is about 4.2%.

SMILES	esBAF inh	Wnt act	GAA850 FXN act	AHR act	MITF TRPM1 HTS
COc1cc(OC)cc(C(=O)Nn2c(C)nc3ccccc3c2=O)c1	.	.	-3.0	4.0	3.6
NC(=O)c1ccsc1NC(=O)c1ccc(S(=O)(=O)N2CCCCC2)cc1	99.7*	10.5	-0.5	-4.0	.
CCOC(=O)/C(=C/c1cn(C)c2ccccc12)NC(=O)c1ccccc1	.	2.9	0.2	49.3*	7.4
C[C@H]1CN([C@@H](C)CO)C(=O)c2cc(-c3cccc(F)c3)cnc2O[C@@H]1CN(C)C(=O)C1CCCCC1	-6.9	.	.	.	.
Nc1nonc1C(=Nc1ccc(Br)cc1)NO	0.5	-3.2	2.1	65.6*	.
Nc1ccc(C(=O)OCc2nc3c(ccc4ccccc43)[nH]2)cc1	78.8*	13.0	-1.7	10.1	45.1
O=C1c2ccccc2CC1Sc1nnc(-c2ccncc2)o1 (stereo not drawn)	9.5	.	0.7	62.5*	.
O=C(NNc1nc2c(F)cccc2s1)c1cc(=O)c2ccccc2o1	3.4	8.4	2.2	79.7*	-14.4
O=C(Nc1ccccc1)Nc1nc(-c2ccccc2)cs1	.	-0.4	-1.8	-3.6	14.1
CN1[C@H](C(=O)NCC(F)(F)F)[C@@H](CO)[C@@H]2Cn3c(ccc(-c4ccc(F)cc4)c3=O)[C@@H]21	1.4	.	.	.	.
CC(=NNC(=O)c1cccs1)c1ccc2c(c1)OCCO2	47.3*	?	3.3	1.8	104.6*
O=C(NC(=S)Nc1cccc2ncccc12)c1cccs1	.	3.0	-0.2	16.7	0.9
Cc1ccc2nc(SCC(=O)N3CCN(C(=O)c4ccco4)CC3)[nH]c2c1	.	0.6	1.4	67.9*	-20.5
NNc1nc(-c2ccccc2)cc(-c2ccccc2O)n1	-1.5	1.4	-0.6	12.6	-8.0
CSc1ccc(CNc2ccc(Cl)cc2)cc1	37.7	-1.0	1.3	-0.9	101.0*
CCOc1ccc(NC(=S)Nc2ccc(OCC)cc2)cc1	.	-5.0	-0.1	0.3	5.2
Cc1ccc(C2CCN(C(=O)Nc3ccccc3)C2)cc1 (stereo not drawn)	53.2*	.	7.3	-5.6	?
O=C(Nc1nccs1)c1ccc(-c2ccc(F)c(Cl)c2)o1	56.8*	10.8	6.4	71.9*	113.2*
COc1ccc(NC(=O)Nc2ccc3c(c2)C(=O)N([C@@H](C)CO)C[C@@H](C)[C@@H](CN(C)C(=O)CCC(F)(F)F)OCCCC[C@@H](C)O3)cc1	5.4	.	.	.	.
Cn1c2ccc(Cl)cc2c2nc3ccccc3nc21	12.6	1.6	7.1	56.4*	0.2
O=C(Nc1ccccc1F)c1ccc2sc([C@@H]3O[C@H](CO)[C@H](O)[C@H](O)[C@H]3O)nc2c1	27.9	18.2	2.4	.	.
O=C(C[C@H]1CC[C@@H](NC(=O)Nc2ccc(C(F)(F)F)cc2)[C@H](CO)O1)NCCN1CCCC1	-6.2	.	.	.	.
O=C(C[C@@H]1C[C@H]2c3cc(NC(=O)CC4CC4)ccc3O[C@H]2[C@@H](CO)O1)NCC1CC1	1.4	.	.	.	.
CCSc1nnc2nc3[nH]c4c(C)cccc4c3nn12	.	.	3.8	54.4*	4.3
Nc1nc(N)c(N=O)c(OCC2CCCCC2)n1	42.3*	-0.1	-3.5	6.6	-13.0
SMILES	esBAF inh	Wnt act	GAA850 FXN act	AHR act	MITF TRPM1 HTS
Nc1n[nH]c(-c2ccc(F)cc2)n1	0.2	1.1	2.3	2.8	.
CSc1nc2[nH]c3c(c2c2ncnn12)CCCC3	8.0	.	1.5	47.2*	-9.3
CN(C)c1ccc2c(c1)[C@@H]1C[C@@H](CC(=O)NCCc3ccccc3)O[C@H](CO)[C@@H]1O2	-0.6	.	.	.	.
COc1nc(Nc2ccc(C(C)C)cc2)nc(OC)n1	57.7*	.	7.5	38.5	51.1
O=C(c1ccc(F)cc1)N1CC[C@@H]2[C@H](CO)Nc3ccc(C#Cc4ccccc4F)cc3[C@@H]21	4.6	.	.	.	.
CCCCc1ccc(-c2nc(N)n[nH]2)cc1	29.2	34.7*	3.0	24.0	57.0
COc1ccc(C)cc1NC(=O)n1ncc2c(C)cccc21	-3.6	5.0	1.7	23.0	5.8
CSc1nc2c(C)c(C)c(C)c(C)c2[nH]1	-8.9	0.9	-0.8	47.5*	.
Cc1cc(/C=C2/C(=O)N(C)C(=S)N2C)ccc1N1CCCC1	77.7*	43.9*	3.1	62.8*	55.3
CC(=O)N1[C@@H](CO)[C@@H](c2ccccc2)[C@@H]1CN(CC1CCC1)C(=O)CN(C)C	-6.3	.	.	.	.
CCN1CCCC1CN(Cc1cc2ccc(C)cc2[nH]c1=O)C(=S)Nc1ccc(OC)cc1 (stereo not drawn)	.	-3.0	-1.0	-1.2	-12.1
COc1cc(OC)c(OC)cc1/C=N/Nc1nc2ccccc2[nH]1	.	13.3	0.6	54.4*	.
CCOc1ccc(/C=C2\CCc3ccccc3C2=O)cc1	34.7	10.2	0.5	-1.5	94.9*
O=C(Nc1ccc(F)cc1)c1cccc2ccccc12	24.8	4.0	2.8	57.5*	.
COc1ccc(Nc2nccc(-c3ccc([N+](=O)[O-])cc3)n2)cc1	6.7	0.0	-0.6	61.3*	35.3
Cc1c(C(=S)Nc2ccccc2)cnn1-c1ccccc1	.	?	0.1	-4.1	96.4*
Cc1ccc(NC(=O)c2nnn(CC(=O)Nc3ccc4c(c3)OCO4)c2N)cc1C	18.5	2.1	0.3	10.3	5.9
O=C(N[C@H]1CC[C@@H](CCNS(=O)(=O)c2ccc(Cl)cc2)O[C@@H]1CO)c1cnccn1	10.5	.	.	.	.
Clc1ccc(NCc2cccnc2)cc1	-6.0	1.7	3.9	23.5	-5.8
C[C@H](CO)N1C[C@H](C)[C@H](CN(C)Cc2ccc(F)cc2)Oc2cc(C#CC3CC3)ccc2S1(=O)=O	-4.6	.	.	.	.
C[C@H](CO)N1C[C@H](C)[C@H](CN(C)S(=O)(=O)c2cn(C)cn2)Oc2ccc(NC(=O)Nc3ccc4c(c3)OCO4)cc2C1=O	4.6	.	.	.	.
CCOC(=O)c1[nH]c2ccccc2c1N=CN(C)C	.	.	0.6	16.3	-9.3
COc1ccccc1-c1cc(-c2ccc(O)cc2)nc(N)c1C#N	.	2.6	-0.1	62.1*	-1.1
O=[N+]([O-])c1ccc2nc(SCc3cn4cc(Cl)ccc4n3)[nH]c2c1	.	-3.7	1.2	77.6*	-1.1
COC(=O)Cc1nnc(Nc2cccc(C)c2)c2ccccc12	-0.5	-0.6	-0.5	61.5*	-12.1
SMILES	esBAF inh	Wnt act	GAA850 FXN act	AHR act	MITF TRPM1 HTS
CO[C@@H]1CN(C)C(=O)c2cc(NC(=O)C3CCC3)ccc2OC[C@@H](C)N(Cc2nccs2)C[C@@H]1C	-4.9	.	.	.	.
Cc1nc(NC(=O)c2ccc(Br)o2)sc1C	.	.	3.0	10.4	34.8
C[C@@H]1CN([C@H](C)CO)C(=O)c2cccc(NC(=O)Nc3ccccc3)c2O[C@@H]1CN(C)C	-0.9	.	.	.	.
Clc1ccc(OCc2cn3ccccc3n2)c2ncccc12	.	14.0	3.1	48.9*	60.0
C[C@H](CO)N1C[C@H](C)[C@@H](CN(C)C(=O)Nc2ccc(F)cc2)Oc2ccc(NC(=O)NC3CCCCC3)cc2CC1=O	-10.4	.	.	.	.
NC(=O)c1cc(Cc2ccccc2)sc1NC(=O)c1ccco1	85.4*	27.2	5.2	1.1	118.2*
